Holding throughout (experiment): Cytotoxic Profiling of Annotated Libraries Using Quantitative High-Throughput Screening (AID 1296008); also: nearly all actives have a fitted effect of over 60% in size
Holding throughout (settings): Five cell lines viability, CellTiter-Glo ATP luminescence, 48-72 h; max response: stronger effect = lower value
(ATP-based viability assays read luminescence as a measure of living cells.)

The subject of one assay is CRL-7250. The gist of the method: (§1)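 Cells exposed to compounds for 48 or 72 hr at 37 degrees Celsius. Viability read as ATP-coupled luminescence with CellTiter-Glo after 10 min at room temperature.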
The next assay has as its system HEK293. The gist of the method: as §1
Another assay has as its system HaCat. The gist of the method: as §1
A further assay deals with KB-3-1. The gist of the method: as §1
Another assay has as its system NIH3T3. A digest of the protocol:
as §1

Here are results for 18 compounds from PubChem BioAssay (NCATS).

Each structure is given as a SMILES string. Results filed as inconclusive are left out. Unmarked numbers belong to inactive results. The source made the active and inactive calls. Calls follow the shape of the dose curve; as a rule, active = well fitted inhibition curve with a large enough effect; inconclusive = small, poorly fitted or top-dose-only effect; inactive = flat fitted curve, though single readings scatter.
% is scaled to controls: 0 for no effect and ±100 for the full control effect; potency is read from the fitted curve at half-maximal effect.

Turning to `CC1CCC2(C=O)C(CO)=CCCC2C1(C)CC(=O)O` (stereo not given), the max response in the assay with CRL-7250 is 1.72%; in the assay with HEK293, -8.27%; with HaCat it was -1.16%; in the assay on KB-3-1, 2.85%; with NIH3T3, -21.3%.

`COc1c2c(c(C)c3c1C(=O)OC3)O[C@@]1(C)CCC3(C(C)(C)O)OC(=O)CC[C@]3(C)[C@H]1C2` (stereo not given in full): the max response in the assay on CRL-7250 is -2.51%; in the assay on HEK293, -0.697%; with HaCat it was -17.1%; in the assay on NIH3T3, -21.1%. Also, the compound was classed as inactive in the assay with KB-3-1.

Take `O=C(Nc1ccn[nH]1)c1c(F)cccc1F`: the call in the assay with CRL-7250 and in the assay on KB-3-1 was inactive. Moreover, the figures for the max response in the assay with HEK293, in the assay on HaCat and in the assay with NIH3T3 were 4.81%, -3.04% and 3.6%, respectively.

Consider `O=C(NCc1ccc(F)cc1)C(=O)c1c[nH]c2ccccc12`, for which the outcome in the assay with CRL-7250 was inactive. The max response was -9.93% with HEK293, -19.7% with HaCat, -9.55% in the assay on KB-3-1 and -16.4% with NIH3T3.

Take `CC(=O)CCC1=C(C)C(O[C@@H]2O[C@H](CO)[C@@H](O)[C@H](O)[C@H]2O)C(O)CC1(C)C` (stereo not given in full): the max response is -13.4% with CRL-7250; 0.019% with HEK293; 1.46% in the assay with HaCat; 1.06% in the assay on KB-3-1; 3.13% with NIH3T3.

On to `COc1cc2oc(-c3ccc(O)cc3O)cc2c(OC)c1CC=C(C)C`, for which the max response in the assay with CRL-7250 was -1.99%; in the assay on HEK293, 3%; in the assay with HaCat it was -6.75%; with KB-3-1, -1.08%; in the assay with NIH3T3, 2.22%.

For the compound `COc1cc(/C=C/CO)cc(OC)c1O[C@@H]1O[C@H](CO[C@@H]2O[C@H](CO)[C@@H](O)[C@H](O)[C@H]2O)[C@@H](O)[C@H](O)[C@H]1O`, the max response was 3.07% in the assay on CRL-7250; 1.54% in the assay with HEK293; 4.69% with HaCat; 9.56% in the assay on KB-3-1; -3.2% in the assay with NIH3T3.

As to `CC1(C)CC2C(O)c3cocc3CC(C)(O)C2C1` (stereo not given), the max response in the assay with CRL-7250 is 0.847%; in the assay with HEK293 it was 3.14%; in the assay with HaCat, -7.3%; with KB-3-1 it was 5.78%; in the assay with NIH3T3 it was 2.81%.

`C=CC1(C)C=C2CCC3C(C)(C)C(O[C@@H]4O[C@@H](CO)[C@H](O)[C@H]4O)CCC3(C)C2CC1O[C@@H]1O[C@H](C)[C@H](O)[C@H](O)[C@H]1O` (stereo not given in full): the max response was -0.496% in the assay with CRL-7250; -0.0102% with HEK293; 4.85% in the assay on HaCat; -11.1% in the assay on KB-3-1; -6.13% in the assay with NIH3T3.

On to `CC1(C)CC[C@]2(C(=O)O[C@@H]3O[C@H](CO)[C@@H](O)[C@H](O)[C@H]3O)CC[C@]3(C)C(=CCC4[C@@]5(C)CC[C@H](O[C@@H]6O[C@H](C(=O)O)[C@@H](O)[C@H](O)[C@H]6O)C(C)(C)C5CC[C@]43C)C2C1` (stereo not given in full), for which the max response is 0.241% in the assay with CRL-7250, -5.49% in the assay on HEK293, 6.58% in the assay with KB-3-1 and -3.14% with NIH3T3. Besides, the result in the assay on HaCat was inactive.

In the case of `C=C[C@]1(C)C[C@H](O)[C@@H]2[C@H](OC(=O)[C@@H]2C)C1/C(C)=C/O[C@@H]1O[C@H](CO)[C@@H](O)[C@H](O)[C@H]1O` (stereo not given in full), the max response is -0.594% in the assay on CRL-7250; -0.606% in the assay with HEK293; -9.44% in the assay on HaCat; 0.273% in the assay on KB-3-1; -22.7% with NIH3T3.

As to `CC1(C)CCCC2(C)C(CO)C(CO)=CCC12` (stereo not given), the max response is -20.3% with CRL-7250; -4.79% in the assay on HEK293; 0.151% in the assay on HaCat; -2.42% in the assay with KB-3-1; -1.37% with NIH3T3.

Take `O=C(OC[C@@]1(O)CO[C@@H](O[C@H]2[C@H](Oc3ccc(O)cc3)O[C@H](CO)[C@@H](O)[C@@H]2O)[C@@H]1O)c1ccc(O)cc1`: the result in the assay with CRL-7250 was inactive. The max response in the assay on HEK293 is -7.32%; with HaCat it was -0.439%; in the assay with KB-3-1 it was -1.14%; in the assay on NIH3T3, -2.03%.

With `COC(=O)C1=CO[C@@H](O[C@@H]2O[C@H](CO[C@@H]3O[C@H](COC(=O)/C=C/c4cc(OC)c(O)c(OC)c4)[C@@H](O)[C@H](O)[C@H]3O)[C@@H](O)[C@H](O)[C@H]2O)[C@@H]2C(CO)=CC[C@H]12`, the max response is -3.63% in the assay with CRL-7250, 0.174% in the assay with HEK293, 4.35% in the assay with HaCat and -2.41% in the assay with NIH3T3. Besides, the compound was classed as inactive with KB-3-1.

On to `COc1cc(/C=C/C(=O)O[C@H]2[C@H](O)[C@@H](CO)O[C@@]2(CO)O[C@H]2O[C@H](CO)[C@@H](O)[C@H](O)[C@H]2O)ccc1O`, for which the max response with CRL-7250 is 3.83%; in the assay on HEK293 it was 0.588%; with HaCat it was -4.81%; in the assay with KB-3-1, 1.78%; in the assay on NIH3T3, 1.81%.

With `COc1ccc([C@H]2CNC(=O)C2)cc1OC1CCCC1`, the max response with CRL-7250 is -5.24%; in the assay on HEK293, -1.53%; in the assay with HaCat it was -27.2%; in the assay with KB-3-1, -2.59%; with NIH3T3 it was -18.3%.

As to `COC(=O)C[C@H]1[C@]2(C)C3=C(C)[C@H](c4ccoc4)C[C@H]3O[C@@H]2[C@H](OC(C)=O)C2[C@](C)(C(=O)OC)C=CC(=O)[C@@]21C` (stereo not given in full), the max response is 0.289% in the assay on CRL-7250; -6.04% in the assay with HEK293; -0.0032% in the assay with HaCat; 1.1% in the assay with KB-3-1; 4.56% in the assay on NIH3T3.

For the compound `C=C1CCC2C(C)(C)C(O)CCC2(C)C1CCC(C)CCO` (stereo not given), the max response was -1.18% in the assay with CRL-7250, -1.49% in the assay with HaCat, -10.1% in the assay with KB-3-1 and -0.535% in the assay on NIH3T3. Also, in the assay on HEK293, the Potency was 11.4 µM (active).
